The text below walks through data of PubChem BioAssay AID1851 (National Center for Advancing Translational Sciences (NCATS), 2009).

As a reminder, the AC50 is the midpoint of the concentration-response curve, whichever way the signal moves.

Where “and” joins values, the source holds several entries; their conditions need not be identical. Identical values can stand only once. Among all 16,000 compounds or so, about 5,800 (36%) were called active. Inconclusive results (about 23%) are left out. The list shows a part of the results. Values without a mark were called inactive. Calls follow the shape of the dose curve; as a rule, active = well fitted curve in the direction sought with a large enough effect; inconclusive = small, poorly fitted or top-dose-only effect, or effect the other way; inactive = no such curve, though single readings can be large or run the other way.
% is scaled to controls: 0 for no effect and ±100 for the full control effect.

Cytochrome P450 2C19 (Homo sapiens), sequence (P33261 whole entry, looked up): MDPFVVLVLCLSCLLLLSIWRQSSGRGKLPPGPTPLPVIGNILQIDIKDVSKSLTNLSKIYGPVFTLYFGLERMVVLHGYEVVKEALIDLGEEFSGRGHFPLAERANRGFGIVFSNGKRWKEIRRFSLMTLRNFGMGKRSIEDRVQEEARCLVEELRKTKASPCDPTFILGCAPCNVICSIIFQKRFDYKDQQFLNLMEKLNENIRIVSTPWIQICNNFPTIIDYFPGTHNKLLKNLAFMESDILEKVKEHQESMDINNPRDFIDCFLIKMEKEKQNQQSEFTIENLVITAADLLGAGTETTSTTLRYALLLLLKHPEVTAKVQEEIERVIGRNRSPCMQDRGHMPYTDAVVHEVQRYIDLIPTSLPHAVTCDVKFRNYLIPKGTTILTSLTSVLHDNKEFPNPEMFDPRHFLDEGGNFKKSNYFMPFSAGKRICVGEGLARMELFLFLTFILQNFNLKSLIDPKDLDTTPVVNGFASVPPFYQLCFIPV

This experiment has as its target Cytochrome P450 2C19 (Homo sapiens) (UniProt P33261). Description: Cytochrome panel assay with activity outcomes. The conditions noted are these: recombinant CYP, pro-luciferin dealkylation, luminescence, p450-cyp2c19; series mostly up to 57.1 µM; activity, negative = inhibition: at the top concentration.
As to `O=C(NCc1ccco1)C(c1ccccc1)N(C(=O)Cc1cccs1)c1ccccc1F` (centres undefined), the half-maximal activity concentration (AC50) was 3.16 µM (active).

Consider `COc1ccc2nc(NC(=O)C3CCN(S(=O)(=O)c4cccc5nsnc45)CC3)sc2c1`, for which the AC50 was 1.41 µM (active).

In the case of `CCNc1ncc2nc(-c3ccc(F)cc3)c(=O)n(CCOC)c2n1`, the “activity, negative = inhibition” value was 26.9%.

For `COc1ccc(NC(=O)c2ccc(C(=O)c3cc(OC)ccc3OC)cc2)cc1`, the “activity, negative = inhibition” value is 9.75%.

Consider `Cc1ccc(OCC(O)CNC(=O)c2ccccc2C(=O)O)cc1` (centres undefined), for which the AC50 was 20 µM (active).

As for `O=C(c1ccccc1)c1nn(-c2ccccc2)c(=O)cc1C(F)(F)F`, the AC50 is 1.58 µM (active).

As to `COc1ccc(-n2ccnc2SCC(=O)Nc2ccccc2)cc1`, the AC50 is 4.47 µM (active).

For the compound `CC(C)c1ccc(N=c2c([N+](=O)[O-])nn(-c3ccc4c(c3)OCCO4)n2O)cc1`, the AC50 was 11.2 µM (active).

Consider `Cc1ccccc1-c1nc(NC2CC2)c2ccccc2n1`, for which the “activity, negative = inhibition” value is -33.8%.

`Cc1cc(N)n2ncc(-c3ccc(Cl)cc3)c2n1`: the half-maximal activity concentration (AC50) is 15.8 µM (active).

As to `CN(C)C(=O)c1ccc(-c2ccc3ncnc(N4CCC(C(=O)O)CC4)c3c2)cc1`, the “activity, negative = inhibition” value was 6.88%.

As to `CC(=O)NCCNc1nc(-c2ccccc2C)nc2ccccc12`, the “activity, negative = inhibition” value was -22.4%.

Regarding `CC(=O)OC[C@@H]1O[C@H](CCO/N=C(\C)CCN2CCc3nc(-c4ccccc4)c(-c4ccccc4)cc3C2)C=C[C@@H]1OC(C)=O`, the activity, negative = inhibition was -28.2% [at 11.4 µM].

Regarding `Cc1ccc2nc(N3CCN(S(=O)(=O)c4ccc5c(c4)OCCO5)CC3)c(C#N)cc2c1`, the half-maximal activity concentration (AC50) is 2.51 µM (active).

`O=C(Cn1nnc(-c2ccccc2)n1)OCc1ccccc1`: the AC50 was 3.98 µM (active).

Turning to `Cc1cccc(NC(=O)CCS(=O)(=O)c2cccc3nsnc23)c1C`, the AC50 was 14.1 µM (active).

As to `CNc1nc(-c2ccccc2CN(C)C)nc2ccccc12`, the “activity, negative = inhibition” value was -18.6%.

Consider `CCc1cc2c(nc1CC)CCN(CC/C(C)=N/OCC[C@@H]1C=C[C@H](OC(C)=O)[C@H](COC(C)=O)O1)C2`, for which the activity, negative = inhibition was 7.29% [at 11.4 µM].

As to `CCCCCC/C(C)=C1/SC(=S)NC1=O`, the AC50 was 3.55 µM (active).

As for `O=C(Nc1ccccc1)C(Cc1ccccc1)NC(=O)C12CC3CC(CC(C3)C1)C2` (centres undefined), the AC50 entry was “inactive”.

Consider `Cc1cc(C)n2nc(-c3sccc3-n3cccc3)cc2n1`, for which the AC50 was 7.08 µM (active).

As for `C[C@@]12CCC(=O)C=C1CC[C@@H]1[C@@H]2[C@H](O)C[C@]2(C)[C@@H]1CC[C@]2(O)C(=O)CO`, the activity, negative = inhibition is 16.8% [at 25.6 µM].

Regarding `Fc1cc(Br)ccc1NC(=S)NCCc1ccccc1`, the AC50 is 1.58 µM (active).

Regarding `CCOC(=O)Cc1csc(NC(=O)c2ccc(S(=O)(=O)N3CCCCC3)cc2)n1`, the AC50 was 14.1 µM (active).

In the case of `NCCCCCc1nnc(SCc2ccc(Cl)cc2Cl)o1`, the AC50 was 5.62 µM (active).

On to `Cc1c(CCC(C)C)c(-n2ccnc2C)n2c(nc3ccccc32)c1C#N`, for which the “activity, negative = inhibition” value is 9.23%.

For `Cc1ccc(OC(=O)c2ccc(N3CCOCC3)c([N+](=O)[O-])c2)cc1`, the AC50 was 20 µM (active).

Consider `CC(=O)NCCNc1ncnc2ccc(-c3ccoc3)cc12`, for which the “activity, negative = inhibition” value is 2.38%.

Consider `O=C(O)CCC(=O)N1CCN(c2ccccn2)CC1`, for which the “activity, negative = inhibition” value was -10.9%.

On to `COc1cccc(N(C(=O)Cn2nnc(-c3ccc(C)cc3)n2)C(C(=O)NC(C)(C)C)c2c[nH]c3ccccc23)c1` (centres undefined), for which the AC50 was 10 µM (active).

Turning to `CCOC(=O)N/N=C1/C[C@@H](O)[C@@H](O)[C@@H]2[C@@H]3C(=O)N(c4cccc(Oc5ccccc5)c4)C(=O)[C@H]3CC[C@H]12`, the activity, negative = inhibition is 42.4% [at 11.4 µM].

Take `CSc1nc(N)c2ncn([C@@H]3O[C@@H](COP(=O)(O)OP(=O)(O)O)[C@@H](O)[C@H]3O)c2n1`: the “activity, negative = inhibition” value was -4.53%.

`Cc1ccccc1NC(=O)CN1CCC(n2nnc3ccccc32)CC1`: the AC50 is 17.8 µM (active).

For the compound `COc1ccc(NC(=O)N2CC3(CCN(C(=O)c4cnccn4)CC3)C2)cc1`, the “activity, negative = inhibition” value is 0.386%.

For the compound `O=C(O)CCC(=O)c1ccc2ccc3cccc4ccc1c2c34`, the activity, negative = inhibition was 25.1% [at 11.4 µM].

Consider `Cc1ccc(S(=O)(=O)CC#CCOC(=O)c2ccc([N+](=O)[O-])cc2)cc1`, for which the AC50 is 7.94 µM (active).

`CO[C@]1(NC(=O)C2SC(=C(C(N)=O)C(=O)O)S2)C(=O)N2C(C(=O)O)=C(CSc3nnnn3C)CS[C@H]21` (some centres undefined): the activity, negative = inhibition was -28.9% [at 25.6 µM].

On to `CCS(=O)(=O)N1CCC(C(=O)NCCN2CCN(Cc3ccccc3)CC2)CC1`, for which the “activity, negative = inhibition” value is -5.92%.

For `O=C1c2ccccc2C(=O)c2c1ccc(C(=O)O)c2-c1ccc2ccccc2c1`, the AC50 is 2.51 µM (active).

Take `COc1cccc([C@H](O)Cn2cc(-c3cccc(CON=C(C)C)c3)nn2)c1`: the activity, negative = inhibition is -19.8% [at 11.4 µM].

`O=C(N/N=C/C1CCCCC1)c1ccccn1`: the “activity, negative = inhibition” value is -9.73%.

As for `COc1ccccc1CNc1ccnc(-c2c(C)noc2C)n1`, the AC50 is 1 µM (active).

Consider `COc1ccc(-c2csc3c2[N+]2=CCC=C2C3=O)cc1`, for which the AC50 is 3.98 µM (active).

As for `O=C(CCn1nc(-c2ccc(Cl)cc2)ccc1=O)NCc1ccccn1`, the AC50 entry was “inactive”.

As to `O=C1C[C@@H](O)[C@@H](O)[C@H]2[C@@H]3C(=O)N(C4CCCCC4)C(=O)[C@@H]3CC[C@H]12`, the activity, negative = inhibition is 13.8% [at 11.4 µM] and 12.1% [at 11.4 µM] and 0.0924% [at 11.4 µM].

With `O=C(CSc1ccccc1C(=O)O)NCc1ccco1`, the “activity, negative = inhibition” value was -3.72%.

Turning to `NCCCCC(=O)O`, the “activity, negative = inhibition” value was 10.4%.

With `COc1ccccc1-c1nc(NCCN2CCOCC2)c2ccccc2n1`, the “activity, negative = inhibition” value is -25.8%.

Turning to `Clc1ccc(-c2cc3ccccc3[nH]2)cc1`, the AC50 was 3.16 µM (active).
